From PubChem BioAssay AID1159580 (chemical genetic matrix, 2015)
Where “and” joins values, the source holds several entries; their conditions need not be identical. Equal values may be shown once. Screen size: about 5,500 compounds; about 2,000 (36%) were called active. Another 18% or so got no clear call; they are omitted. Cut-off read from the data, not from the text of the source: active = normalized growth mostly below about 0.91 (no sharp cut-off); inconclusive = no clear call, values can overlap the other calls; inactive = mostly above about 0.92. Some of the results follow.

Assay: chemical genetic growth profiling, strain panel (AID 1159580);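 note: tested at 20 µM; growth read once vehicle control cultures reached saturation at 30 °C; 1 = growth at the plate median or of vehicle wells; lower values mean less growth of the strain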
Settings: S. cerevisiae deletion strains, growth OD

Measured: normalized growth

COc1ccc(C2Sc3ccccc3N(CCN(C)C)C(=O)C2OC(C)=O)cc1 (stereo not given)
inactive: locus YAL013W, strain DEP1, active compounds read low 1 | locus YAL021C, strain ccr4, active compounds read low 0.985 | locus YAL026C, strain drs2, active compounds read low 0.969 | locus YAL030W, strain snc1, active compounds read low 0.986 | locus YBL061C, strain skt5, active compounds read low 0.987 | locus YBR009C, strain hhf1, active compounds read low 1.01 | locus YBR021W, strain FUR4, active compounds read low 1.04 | locus YBR023C, strain chs3, active compounds read low 0.988 | locus YBR171W, strain sec66, active compounds read low 0.966 | locus YBR229C, strain ROT2, active compounds read low 1.01 | locus YBR231C, strain swc5, active compounds read low 0.919 | locus YBR279W, strain paf1, active compounds read low 0.977 | locus YCL011C, strain gbp2, active compounds read low 0.971 | locus YCL016C, strain dcc1, active compounds read low 0.999 | locus YCL029C, strain bik1, active compounds read low 1.03 | locus YCL069W, strain vba3, active compounds read low 0.975 | locus YCR088W, strain abp1, active compounds read low 0.979 | locus YDL005C, strain med2, active compounds read low 0.953 | locus YDL035C, strain GPR1, active compounds read low 1.02 | locus YDL040C, strain nat1, active compounds read low 0.975 | locus YDL074C, strain BRE1, active compounds read low 1.04 | locus YDL101C, strain DUN1, active compounds read low 1.01 | locus YDL134C, strain PPH21, active compounds read low 1.01 | locus YDL185W, strain tfp1, active compounds read low 1.04 | locus YDL192W, strain arf1, active compounds read low 1.04 | locus YDR001C, strain nth1, active compounds read low 0.949 | locus YDR069C, strain doa4, active compounds read low 0.963 | locus YDR101C, strain arx1, active compounds read low 1.03 | locus YDR137W, strain rgp1, active compounds read low 1.01 | locus YDR150W, strain NUM1, active compounds read low 1.01 | locus YDR159W, strain sac3, active compounds read low 0.981 | locus YDR162C, strain NBP2, active compounds read low 1.01 | locus YDR195W, strain ref2 0.923 | locus YDR297W, strain sur2, active compounds read low 0.989 | locus YDR318W, strain mcm21, active compounds read low 1.03 | locus YDR334W, strain swr1, active compounds read low 0.917 | locus YDR335W, strain msn5, active compounds read low 0.943 | locus YDR388W, active compounds read low 1.03 | locus YDR392W, strain spt3, active compounds read low 1.02 | locus YDR502C, strain sam2, active compounds read low 1.03 | locus YEL003W, strain gim4, active compounds read low 0.978 | locus YEL037C, strain rad23, active compounds read low 0.97 | locus YEL061C, strain CIN8 (second series), active compounds read low 0.943 | locus YEL061C, strain CIN8, active compounds read low 1.01 | locus YER015W, strain faa2, active compounds read low 0.962 | locus YER016W, strain bim1, active compounds read low 0.993 | locus YER110C, active compounds read low 1.05 | locus YER111C, strain swi4, active compounds read low 0.953 | locus YER155C, strain BEM2 (second series), active compounds read low 0.986 | locus YER155C, strain BEM2, active compounds read low 1.01 | locus YER167W, strain BCK2, active compounds read low 1.03 | locus YFR010W, strain ubp6, active compounds read low 0.938 | locus YGL078C, strain dbp3, active compounds read low 1.03 | locus YGL086W, strain mad1, active compounds read low 1.02 | locus YGL167C, strain pmr1, active compounds read low 1.01 | locus YGL173C, strain kem1, active compounds read low 1.01 | locus YGL227W, strain vid30, active compounds read low 0.984 | locus YGL240W, strain doc1, active compounds read low 0.983 | locus YGL248W, strain PDE1, active compounds read low 1.01 | locus YGL253W, strain hxk2, active compounds read low 0.959 | locus YGR078C, strain PAC10, active compounds read low 1.01 | locus YGR135W, strain pre9, active compounds read low 1.02 | locus YGR229C, strain SMI1, active compounds read low 1.05 | locus YGR252W, strain gcn5, active compounds read low 1.06 | locus YHR013C, strain ard1, active compounds read low 0.979 | locus YHR027C, strain rpn1, active compounds read low 0.977 | locus YHR030C, strain SLT2, active compounds read low 1.01 and 1.04 | locus YHR079C, strain IRE1 (second series), active compounds read low 1.03 | locus YHR079C, strain IRE1, active compounds read low 1.01 | locus YHR094C, strain hxt1, active compounds read low 1.03 | locus YHR129C, strain ARP1, active compounds read low 1.01 | locus YHR142W, strain chs7, active compounds read low 0.972 | locus YHR200W, strain rpn10, active compounds read low 1.04 | locus YIL066C, strain RNR3, active compounds read low 1.01 | locus YIL073C, strain SPO22, active compounds read low 1.12 | locus YIL125W, strain kgd1, active compounds read low 1.03 | locus YIR030C, strain dcg1, active compounds read low 1.04 | locus YJL092W, strain hpr5, active compounds read low 0.99 | locus YJL095W, strain BCK1 (second series), active compounds read low 0.973 | locus YJL095W, strain BCK1, active compounds read low 1.03 and 1.01 | locus YJL115W, strain asf1, active compounds read low 0.949 | locus YJL129C, strain trk1, active compounds read low 0.925 | locus YJL134W, strain LCB3, active compounds read low 1 | locus YJL154C, strain vps35, active compounds read low 0.982 | locus YJL164C, strain tpk1, active compounds read low 0.996 | locus YJL166W, strain qcr8, active compounds read low 0.986 | locus YJL168C, strain set2, active compounds read low 1.04 | locus YJL187C, strain SWE1 (second series), active compounds read low 1.01 | locus YJR066W, strain TOR1, active compounds read low 0.942 | locus YJR075W, strain HOC1, active compounds read low 1.02
